Reference: PubChem BioAssay AID763 (NMMLSC, 2007)

Molecular target: fMet-Leu-Phe receptor (Homo sapiens) (UniProt P21462)
Experiment: human FPR1 ligand displacement single-point test – cell-based, single concentration, selectivity assay for FPRL1 ligand SAR project, SAR follow-up (AID 763)
Conditions: FPR1-expressing cells, fluorescent ligand binding inhibition, hits give high values; at 5.4 µM unless noted; call rule not given here

Chain of fMet-Leu-Phe receptor (Homo sapiens) (P21462 whole entry, looked up): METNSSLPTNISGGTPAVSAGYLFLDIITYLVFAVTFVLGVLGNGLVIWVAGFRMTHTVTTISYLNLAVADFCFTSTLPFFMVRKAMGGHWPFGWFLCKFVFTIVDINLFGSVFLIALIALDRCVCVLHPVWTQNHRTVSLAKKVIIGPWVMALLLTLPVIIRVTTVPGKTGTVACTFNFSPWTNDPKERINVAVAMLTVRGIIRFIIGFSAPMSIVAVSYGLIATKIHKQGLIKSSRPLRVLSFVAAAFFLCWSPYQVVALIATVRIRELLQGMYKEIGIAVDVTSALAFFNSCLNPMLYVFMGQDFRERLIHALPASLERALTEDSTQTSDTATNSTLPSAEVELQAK

inhibition, inactive:
COc1ccc(-c2cn3cccnc3n2)cc1NC(=O)c1ccc(C(C)(C)C)cc1 5.7% [at 5.6 µM]
COc1ccc(-c2cn3cccnc3n2)cc1NC(=O)Cc1ccc(Cl)cc1 8% [at 5.7 µM]
COc1ccc(-c2cn3cccnc3n2)cc1NC(=O)c1ccc(F)c(F)c1 -1.7% [at 5.8 µM]
Cc1nc2c3c(-c4ccccc4)nc(N4CCN(C)CC4)nc3nn2c(C)c1CCC(=O)O 0% [at 5 µM]
COc1ccc(-c2cn3cccnc3n2)cc1NC(=O)C1CC1 -2.9% [at 7.2 µM]
O=C(O)CCC(=O)N1CCN(c2nc(-c3ccccc3)c3cc(Br)ccc3n2)CC1 -0.5% [at 4.7 µM]
COc1cccc(-c2cc(C(F)(F)F)nc(N3CCN(C)CC3)n2)c1 1.9% [at 6.3 µM]
FC(F)(F)c1cc(-c2cccs2)nc(N2CCN(C(c3ccccc3)c3ccccc3)CC2)n1 -2.4% [at 4.6 µM]
COc1ccc(-c2cn3cccnc3n2)cc1NC(=O)c1ccc(OC)c(OC)c1 -5.3% [at 5.5 µM]
COc1ccc(-c2cn3cccnc3n2)cc1NC(=O)c1ccco1 1.3% [at 6.7 µM]
COc1ccc(-c2cn3cccnc3n2)cc1NC(=O)C(C)(C)C 1.9% [at 6.9 µM]
CCCC(=O)Nc1cccc(-c2cn3cccnc3n2)c1 -1.6% [at 7.9 µM]
Cc1ccc(-c2cc(C(F)F)nc(N3CCN(c4ccccc4)CC3)n2)cc1 -2.2% [at 5.8 µM]
